Experimental data as given in PubChem BioAssay (NCATS).
Inconclusive results are not listed. Activity calls are given as the source filed them. Calls follow the shape of the dose curve; as a rule, active = well fitted cell-killing curve with a large enough effect; inconclusive = small, poorly fitted or top-dose-only effect, or effect the other way; inactive = no such curve, though single readings can be large or run the other way.

experiment: Quantitative High-Throughput drug screen in 47 multiple myeloma cell lines against the NCATS MIPE library collection: XG6_PLB cell viability assay (AID 1919865); settings: XG6 myeloma viability, CellTiter-Glo ATP luminescence, 48 h; series mostly up to 45.8 µM; also: nearly all actives have a fitted effect of over 40% in size
How it was run: (§1)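 500 cells/well per myeloma line exposed to pinned MIPE 4.0 compounds for 48 h at 37 °C, 5% CO2. Viability read as ATP by CellTiter-Glo luminescence, normalised to DMSO-only (100%) and media-only (0%) wells.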
Potency is read from the fitted curve at half-maximal effect.

Row | Structure (SMILES) | Potency
1 | CN1[C@H]2CC(OC(=O)[C@@H](CO)c3ccccc3)C[C@H]1[C@H]1O[C@H]12 (stereo not given in full) | inactive
2 | c1ccc(CNc2nc(NCc3ccccc3)c3ccccc3n2)cc1 | 8.33 µM (active)
3 | CN(C)c1ccc2cc(C(=O)N[C@@H](CCCN=C(N)CCl)C(=O)NCc3ccccc3)ccc2c1 | 0.935 µM (active)
4 | COc1cccc2c1C(=O)c1c(O)c3c(c(O)c1C2=O)C[C@@](O)(C(=O)CO)C[C@H]3O[C@H]1C[C@H](N)[C@H](O)[C@H](C)O1 | 0.132 µM (active)
5 | CCC(C(=O)O)C1CCC(C)C(C(C)C(O)C(C)C(=O)C(CC)C2OC3(C=CC(O)[C@@]4(CC[C@](C)(C5CC[C@@](O)(CC)C(C)O5)O4)O3)C(C)CC2C)O1 (stereo not given in full) | 3.32 µM (active)
6 | CCC(C=C[C@@H]1OC(=O)C=C[C@H]1C)=C[C@H](C)CC=CC(C)=C[C@@H](C)C(=O)[C@@H](C)[C@H](O)[C@@H](C)CC(C)=CC(=O)O | 0.0156 µM (active)
7 | CC(C)C[C@H](NC(=O)CNC(=O)c1cc(Cl)ccc1Cl)B1OC(=O)CC(CC(=O)O)(C(=O)O)O1 (stereo not given in full) | 0.0264 µM (active)
8 | COc1cc2c(cc1OC)[C@@H]1C(=O)c3ccc4c(c3O[C@@H]1CO2)C=CC(C)(C)O4 | 0.105 µM (active)

experiment: Quantitative High-Throughput drug screen in 47 multiple myeloma cell lines against the NCATS MIPE library collection: XG1_PLB cell viability assay (AID 1919866); settings: CellTiter-Glo ATP, 48 h; series mostly up to 45.8 µM; also: nearly all actives have a fitted effect of over 35% in size
How it was run: as §1

Row | Structure (SMILES) | Potency
9 | CCc1ccc(C(=O)Nc2cc(CN3CCN(C)CC3)cc(C(F)(F)F)c2)cc1C#Cc1cnc2ccnn2c1 | 4.69 µM (active)
10 | C=CC[C@@H]1C=C(C)C[C@H](C)C[C@H](OC)[C@H]2O[C@@](O)(C(=O)C(=O)N3CCCC[C@H]3C(=O)O[C@H](C(C)=C[C@@H]3CC[C@H](O)[C@H](OC)C3)[C@@H](C)[C@@H](O)CC1=O)[C@@H](C)C[C@@H]2OC | 2.35 µM (active)
11 | CO[C@@H]1[C@@H](O)[C@H](O)[C@@H](n2c3c(Cl)cccc3c3c4c(c5c6cccc(Cl)c6[nH]c5c32)C(=O)NC4=O)O[C@@H]1CO | 0.166 µM (active)
12 | Cc1cc(O)c2c(c1)C(=O)c1cccc(O)c1C2=O | inactive
13 | C[C@H](NC(=O)C(C#N)=Cc1cccc(Br)n1)c1ccccc1 | 2.09 µM (active)
14 | Cn1cnc(=N)c2[nH]cnc21 | 0.166 µM (active)
15 | CC(C)N1[N]C(=C2C=c3cc(O)ccc3=N2)c2c(N)ncnc21 | 0.0935 µM (active)
16 | COc1cccc2c1C(=O)c1c(O)c3c(c(O)c1C2=O)C[C@@](O)(C(=O)CO)C[C@@H]3O[C@H]1C[C@H](N)[C@@H](O)[C@H](C)O1 | 0.526 µM (active)
17 | COc1cc(C=CC(=O)CC(=O)C=Cc2ccc(O)c(OC)c2)ccc1O | 6.79 µM (active)
18 | CCC[C@H]1C[C@H](C(=O)N[C@@H]([C@@H]2O[C@@H](SC)[C@@H](O)[C@@H](O)[C@@H]2O)[C@H](C)Cl)N(C)C1 | inactive
19 | C=CC(=O)Nc1ccc2ncnc(Nc3ccc(OCc4cccc(F)c4)c(Cl)c3)c2c1 | 0.0662 µM (active)
20 | Cn1cc(C2=C(c3c4n(c5ccccc35)CCC(CN)C4)C(=O)NC2=O)c2ccccc21 (stereo not given) | 7.43 µM (active)
21 | O=C(Nc1cccc(Nc2ncc(Br)c(NCCc3cnc[nH]3)n2)c1)N1CCCC1 | 0.372 µM (active)
22 | C=CCNc1c(O)cc2c(O)c1C[C@@H](C)C[C@H](OC)[C@@H](O)[C@@H](C)C=C(C)[C@H](OC(N)=O)[C@@H](OC)C=CC=C(C)C(=O)N2 | 0.418 µM (active)
23 | CCS(=O)(=O)Nc1ccc2[nH]c(O)c(C(=Nc3ccc(CN4CCCCC4)cc3)c3ccccc3)c2c1 | 1.32 µM (active)
24 | CCN(CC)CCNC(=O)c1c(C)[nH]c(C=C2C(=O)Nc3ccc(F)cc32)c1C | 3.03 µM (active)
25 | O=C1NC(=O)[C@@H](c2cn3c4c(cccc24)CCC3)[C@H]1c1c[nH]c2ccccc12 | 0.0332 µM (active)
26 | COC1=C2C[C@@H](C)C[C@H](OC)[C@@H](O)[C@@H](C)C=C(C)[C@H](OC(N)=O)[C@@H](OC)C=CC=C(C)C(=O)NC(=CC1=O)C2=O | 0.209 µM (active)
27 | NC(=NCCCCCCN=C(N)N=C(N)Nc1ccc(Cl)cc1)N=C(N)Nc1ccc(Cl)cc1 | 2.64 µM (active)
28 | Nc1nc(N)c2nc(-c3cccc(O)c3)c(-c3cccc(O)c3)nc2n1 | 4.18 µM (active)
29 | CC(C)C[C@H](NC(=O)[C@@H](NC(=O)c1cccc(-c2ccccc2)n1)[C@@H](C)O)B(O)O | 0.0187 µM (active)
30 | C#C[C@]1(O)CC[C@@H]2[C@@H]3CCC4=CC(=O)CC[C@@H]4[C@H]3CC[C@@]21CC | inactive
